Where “and” joins values, the source holds several entries; their conditions need not be identical. Equal values may be shown once. About 83,000 compounds went through this panel and 20% of them were active in at least one assay; those are over-represented in the sample as a whole.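 A percent growth of 40 corresponds to 60% growth inhibition; 0 means no net growth; -100 means all cells died. Active threshold: below 10.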 Calls of active or inactive are those of the source.

The first assay relates to NCI-H23 lung. As to the kind of experiment: NCI-60 one-dose screen, 48 h (100 = growth as untreated, 0 = no growth, -100 = all killed). The settings on record: 10 µM. As to the method:
Growth inhibition of the NCI-H23 human Non-Small Cell Lung tumor cell line is measured as a screen for anti-cancer activity. Cells are grown in 96 well plates and exposed to the test compound for 48 hours. Compounds are tested at a single concentration, which is 10^-5 M for most compounds. The reported endpoint is percent growth (GI% or GIPRCNT), where numbers from 0 - 100% represent growth inhibition, and numbers from -100% - 0 represent cell death. For example, a value of 40 represents 60% growth inhibition. A value of 0 means no net growth occurred over the course of the experiment. A value of -40 indicates 40% of cells at the beginning of the experiment died by the end of the experiment. A value of -100 means all cells are dead at the end of the experiment.
NCI-60 Human Tumor Cell Lines Screen was performed using the standard one-dose NCI protocol, which is described in more detail at https://dtp.cancer.gov/discovery_development/nci-60/default.htm.
Compounds with GIPRCNT values below 10 were considered active. Activity score was based on GIPRCNT using the following formula: […]
Score is 0 for GIPRCNT values of 100 or above, 50 for GIPRCNT values of 0, and 100 for GIPRCNT values of -100.
On to `COc1ccc(Cl)cc1C(=O)NCCc1ccc(S(=O)(=O)NC(=O)NC2CCCCC2)cc1`, for which the growth was 103% (inactive) and 104% (inactive).

As for `CC#C[C@]1(O)CC[C@H]2[C@@H]3CCC4=CC(=O)CCC4=C3[C@@H](c3ccc4c(c3)OCO4)C[C@@]21C`, the growth is 82.8% (inactive).

The same assay, now with this note: 10 µM unless noted.
As for `CCOc1ccc(Nc2c3ccccc3nc3ccccc23)cc1`, the growth was 92.1% (inactive) and 36.3% (inactive) and 18.6% (inactive).

For `CC(C)(O)Cn1cc(-c2ccc3nc(OC4CC4)ccc3c2)c2c(N)ncnc21`, the growth is 70.1% (inactive) and 42% (inactive).

Consider `C#CCN(C)Cc1ccccc1`, for which the growth was 106% (inactive) and 104% (inactive).

`CCN(CC)CCc1nc(-c2ccccc2)no1`: the growth is 83.8% (inactive) and 102% (inactive).

For the compound `CC(=O)c1ccccc1O`, the growth was 103% (inactive) and 97.7% (inactive).

On to `O=C(c1ccc(Cl)cc1)C(NCCO)c1ccc(Cl)cc1` (stereo not given), for which the growth is 90.7% (inactive) and 90.4% (inactive).

As to `CCN(CC)CCCC(CNc1ccnc2cc(Cl)ccc12)c1ccc(Cl)cc1` (stereo not given), the growth was 48.9% (inactive) and 54.3% (inactive).

On to `CN1CCN(CCC=C2c3ccccc3Sc3ccc(S(=O)(=O)N(C)C)cc32)CC1`, for which the growth was 84.4% (inactive) and 91% (inactive).

In the case of `CC(C(=O)O)n1cc(C#N)c(=O)[nH]c1=O` (stereo not given), the growth was 108% (inactive) and 111% (inactive).

For the compound `COc1cc(C(=O)c2ccc3c(c2)OCO3)cc(OC)c1OC`, the growth is 49.2% (inactive) and 40.8% (inactive).

For `CC1=NN(c2ccccc2)C(=O)C1C(=O)c1ccccc1` (stereo not given), the growth is 98.2% (inactive).

Consider `COc1ccc2cc3[n+](cc2c1OC)CCc1cc2c(cc1-3)OCO2`, for which the growth was 43.4% (inactive) and 50.4% (inactive).

Regarding `COc1ccc(-c2cn[nH]c2-c2cc(OC)c(OC)c(OC)c2)cc1N`, the growth is 22.5% (inactive) and 28.3% (inactive).

For the compound `CCN(CC)CCCC(C)Nc1ccnc2cc(Oc3ccccc3)ccc12` (stereo not given), the growth was 90.1% (inactive) and 78.7% (inactive).

For the compound `Cc1nn(-c2ccccc2)nc1C(=O)Nc1ccccc1C(=O)NCC1CC1`, the growth is 102% (inactive) and 77.6% (inactive).

Take `CCCCCCCCCCCCCCCc1cc(O)ccc1N`: the growth is 90.5% (inactive) and 89.6% (inactive).

As to `CC(C)(C)c1ccc(O)c(CNC2CCCCC2)c1`, the growth was 96.6% (inactive) and 90.8% (inactive).

For `O=C(O)C1C2C=CC(C2)C1C(=O)O` (stereo not given), the growth was 104% (inactive) and 30.6% (inactive) and 111% (inactive).

`O=C(CCc1ccc(O)cc1)N/N=C/c1cc(Br)ccc1O`: the growth was 61.4% (inactive).

Take `CO/N=C/C=C\C(=O)N/C=C/C[C@H]1/C=C/[C@H](O)/C=C\C=C\c2cccc(O)c2C(=O)O1`: the growth is 61.4% (inactive) and 54.8% (inactive).

Take `ClC/C=C/CSc1ncnc2nc[nH]c12`: the growth was 101% (inactive) and 102% (inactive).

Regarding `CC1=C(/C=C/C(C)=C/C=C/C(C)=C/C=N/NC(=S)NC(=S)N/N=C/C=C(C)/C=C/C=C(C)/C=C/C2=C(C)CCCC2(C)C)C(C)(C)CCC1`, the growth was -27.2% (active) and -49.8% (active).

As for `COc1cc2c(Nc3ccc(Cl)c(Cl)c3F)ncnc2cc1OCC1C[C@@H]2CN(C)C[C@@H]2C1` (stereo not given in full), the growth was -82.2% (active) and 40% (inactive).

As for `O=C1OC(Oc2ccc(Br)cc2)(c2ccccc2)c2ccccc21` (stereo not given), the growth was 91.1% (inactive) and 80.5% (inactive).

`Oc1ccccc1/C=N\NC(=S)N/N=C/c1ccccc1O`: the growth was 62.6% (inactive) and 58.7% (inactive).

In the case of `O=C(CN1CCN(c2cc3c(cc2F)c(=O)c(C(=O)O)cn3C2CC2)CC1)Nc1ccc(Cl)cc1`, the growth was 94.5% (inactive) and 87.5% (inactive).

Turning to `COc1cc2nc(N3CCC[C@@H](NC(=O)C4COc5ccccc5O4)C3)nc(N)c2cc1OC` (stereo not given in full), the growth is 99.6% (inactive) and 99.7% (inactive).

In the case of `Cn1c(SSc2ccc(-c3cccnc3)n2C)ccc1-c1cccnc1`, the growth is 99.8% (inactive) and 111% (inactive).

Regarding `OCCN1CCN(CCCN2c3ccccc3Sc3ccc(Cl)cc32)CC1`, the growth is 66.4% (inactive) and 80.2% (inactive).

As for `N/C(=N\N=C\c1ccc2c(c1)OCO2)N/N=C\c1ccc2c(c1)OCO2`, the growth was 109% (inactive) and 89% (inactive).

In the case of `COc1cc(Nc2nc3ccccc3nc2NS(=O)(=O)c2ccc(NC(=O)c3ccc(C)c(OC)c3)cc2)cc(OC)c1`, the growth is 48.3% (inactive) and 19.8% (inactive).

Regarding `c1ccc(NCc2ccc3c(c2)OCO3)cc1`, the growth was 100% (inactive) and 105% (inactive).

With `CCOc1ccc2cc(-c3nn(CC4CCNCC4)c4ncnc(N)c34)ccc2c1`, the growth was 77.5% (inactive) and 55.6% (inactive).

On to `CCOC(=O)C(C(=O)OCC)C(c1ccccc1)N1CCN(c2ccccc2)CC1` (stereo not given), for which the growth is 107% (inactive) and 114% (inactive).

Take `CCOC(=O)C(CNc1ccccc1)C(=O)OCC`: the growth was 100% (inactive).

Consider `CC1=C[C@H]2c3c(c(O)c(O)c4oc5cc(O)cc(O)c5c(=O)c34)[C@H](c3cc(O)c(O)c4oc5cc(O)cc(O)c5c(=O)c34)[C@H]2C(C)(C)C1`, for which the growth is -5.6% (active) and -52.4% (active).

Still in this assay, the particulars now being: 100 µM.
Turning to `COc1ccc(Cl)cc1C(=O)NCCc1ccc(S(=O)(=O)NC(=O)NC2CCCCC2)cc1`, the growth is 81.8% (inactive).

`CC#C[C@]1(O)CC[C@H]2[C@@H]3CCC4=CC(=O)CCC4=C3[C@@H](c3ccc4c(c3)OCO4)C[C@@]21C`: the growth was -8.63% (active).

Source of the values: PubChem BioAssay (NCI).
